Source: PubChem BioAssay (National Center for Advancing Translational Sciences (NCATS))
Cruzain Triton: cruzain (T. cruzi) inhibition with detergent. Potency, µM, usual class: inhibitors. purified cruzain, Z-FR-AMC fluorescence, 0.01% Triton. 0.43% of 200,000 active. P25779; further: nearly all actives have a fitted effect of over 40% in size
Target sequence (P25779 123-467 limits assumed): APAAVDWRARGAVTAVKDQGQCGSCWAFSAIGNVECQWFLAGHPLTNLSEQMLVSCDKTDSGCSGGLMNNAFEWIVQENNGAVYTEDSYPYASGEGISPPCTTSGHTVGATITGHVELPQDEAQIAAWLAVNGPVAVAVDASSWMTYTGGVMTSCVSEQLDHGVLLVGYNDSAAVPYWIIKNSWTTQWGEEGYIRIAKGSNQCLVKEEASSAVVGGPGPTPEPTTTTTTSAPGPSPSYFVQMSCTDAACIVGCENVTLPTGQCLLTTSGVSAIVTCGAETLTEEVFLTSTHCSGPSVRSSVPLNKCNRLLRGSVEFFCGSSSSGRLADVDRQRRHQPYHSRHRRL
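Detergent-containing run (0.01% Triton X-100) in acetate buffer pH 5.5 with 5 mM DTT: enzyme at 1.5 nM final, 15 min compound preincubation at room temperature, then 2 uM Z-FR-AMC substrate. Activity taken as 60 s fluorescence increase at 360/450 nm.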
Cruzain noTriton: cruzain (T. cruzi) inhibition without detergent | purified cruzain, Z-FR-AMC fluorescence, no detergent | Potency, µM, hits mostly inhibitors | 2.3% of 200,000 active | AID 1476; further: nearly all actives have a fitted effect of over 40% in size
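Detergent-free condition (0.00005% Triton X-100) in acetate buffer pH 5.5 with DTT. 1.5 nM enzyme and compound were pre-mixed 15 min, then 2 uM Z-FR-AMC substrate added; reaction progress from fluorescence change between first and third reads (60 s).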
Papain inh: blocks papain protease activity, flagging nonselective cruzain hits; shares compounds with Cruzain Triton; purified papain, Z-FR-AMC fluorescence cleavage; Potency, µM, actives largely listed as inhibitors; 41% of 410 active; AID 2161; further: nearly all actives have a fitted effect of over 35% in size
Each line names hits and unclear results; the compound was inactive in the other large screens (follow-up assays come after a bar, where shown); ! = not confirmed by another sample. This is a sample that favours compounds with a hit; in the whole collection about 2.6% have one here. The call rests on the fitted dose curve; in most records, active means well fitted curve in the direction sought with a large enough effect; inconclusive means small, poorly fitted or top-dose-only effect, or another doubt; inactive means no such curve, though single readings can be large; an effect the other way counts as inactive or inconclusive.

COc1ccccc1C(=O)N1c2ccccc2C(C)(c2ccc(Cl)cc2)CC1(C)C (stereo not drawn)	none
COc1ccc(C(=O)On2c(-c3ccc(Br)cc3)nc3ccccc3c2=O)cc1	Cruzain noTriton inconclusive
Cc1ccc(CNC(=O)c2nnn(CC(=O)Nc3cc(C)ccc3C)c2N)cc1	none
N[C@@H](Cc1c[nH]c2cc([N+](=O)[O-])ccc12)C(=O)O	none
O=C1NC(=O)N(CCC2=CCCCC2)C(=O)/C1=C\c1cccs1	none
COc1cccc(NC(=O)CSc2nc3ccccc3cc2Cc2ccccc2)c1	Cruzain noTriton inconclusive
Cc1oc(=O)c(NC(=O)c2ccc(Cl)cc2)cc1C(=O)c1ccccc1	Cruzain Triton 2.5µM, Cruzain noTriton 2µM | Papain inh inactive
COc1ccccc1OCc1nc(-c2cccc(C)c2)no1	none
O=C(CNC(=O)C1CCCCC1)OCC(=O)c1ccc(F)cc1	none (no result: Cruzain Triton, Cruzain noTriton) | Papain inh 16µM
CCCCNc1nc2c(c(=O)n(Cc3ccc(Cl)c(Cl)c3)c(=O)n2C)n1C	none
O=C(NCCc1nc2ccccc2n1CCOc1ccc(Cl)cc1)C1CCCCC1	Cruzain Triton 1.26µM | Papain inh 8.91µM
Cn1c(=O)c(-c2ccc(Cl)cc2)nc2cnc(N3CCOCC3)nc21	none
C=Cn1ccnc1P(=S)(c1ccc2c(c1)c1ccccc1n2CC)c1nccn1C=C	Cruzain noTriton inconclusive | Papain inh inactive
CN(CCNC(=O)c1cc2c(=O)n(C)c3ccccc3c2n1C)Cc1ccccc1	Cruzain Triton 14µM, Cruzain noTriton inconclusive | Papain inh inactive
CCOC(=O)c1ccc(N2C(=O)c3[nH]nc(-c4ccc(C)cc4)c3C2c2ccc(O)cc2)cc1 (stereo not drawn)	Cruzain noTriton inconclusive
COc1cccc(Cn2c(=O)cnc3cnc(OCc4ccccc4)nc32)c1	none
CCN(CC)c1ccc(/C=N/NS(=O)(=O)c2ccc(C)c([N+](=O)[O-])c2)cc1	none
O=C(c1cc(Br)ccc1O)c1cc(Br)ccc1O	none
O=C(Cn1c2ccccc2c(=O)c2ccccc21)Nc1cccc(F)c1	Cruzain Triton 0.79µM | Papain inh inactive
Cc1ccc(NC(=O)Cn2c(=O)n(-c3ccc(C)cc3)c(=O)c3ccc(C(=O)NCc4ccccc4Cl)cc32)cc1	none
O=C(COc1ccc(Cl)cc1)Nc1ccc2nc(SCC(=O)N3CCCC3)sc2c1	none
Cc1cccc(-n2c(=O)c3c(c4cc(C)ccc4n3C)n(CC(=O)NCCC3=CCCCC3)c2=O)c1	none
COc1ccccc1NC(=O)CSC1=Nc2ccccc2C2=NC(CCC(=O)NCc3cccs3)C(=O)N12 (stereo not drawn)	none
FC(F)(F)c1cc(-c2ccccc2)nc(NC2CCCC2)n1	none
Cc1cccc(NC(=O)CN2C(=O)CCc3ccccc32)c1C	none
O=C(COC(=O)C1CCCCC1)Nc1ccc(N2CCCCC2)cc1	none
COc1ccccc1OCCn1c(CCNC(=O)C2CCCCC2)nc2ccccc21	none (no result: Cruzain Triton, Cruzain noTriton) | Papain inh inactive
Cc1ccc(CN2CCc3nc(N4CCN(c5ccccc5F)CC4)ncc3C2)s1	none
Cc1ccc(-n2c(C)cc(/C=N/NC(=O)Cn3c4ccccc4c(=O)c4ccccc43)c2C)cc1	Cruzain noTriton inconclusive
Cc1nc2ccn(Cc3cccs3)c(=O)c2cc1C(=O)N1CCN(c2ccccc2)CC1	none
Cc1cccc(NC(=O)C2CCCC2)c1	none
N#Cc1nc(Nc2cc(F)cc(F)c2)nc(NC2CCCC2)n1	none (no result: Cruzain Triton, Cruzain noTriton) | Papain inh 0.32µM
CCC(=O)Nc1ccc(CC)cc1-c1nc2ccccc2n(CC(=O)Nc2ccccc2C)c1=O	none
CNC(=O)NC1CCCc2ccccc21 (stereo not drawn)	none
O=C(CNC(=O)C1CCCCC1)OCc1ccccc1	none (no result: Cruzain Triton, Cruzain noTriton) | Papain inh inactive
O=C(Nc1ccccc1)O/N=C/c1ccccc1Cl	none
Cc1ccc2c(C)c(C(=O)N(Cc3ccc(N(C)C)cc3)Cc3ccco3)oc2c1C	none
C=CCN(c1ccccc1OC)S(=O)(=O)c1cccc(C(=O)OCC(=O)c2c[nH]c3ccccc23)c1	none
O=C(CNC(=O)C1CCCCC1)OCCOc1ccccc1	none (no result: Cruzain Triton, Cruzain noTriton) | Papain inh inactive
CCN1C(C(=O)c2ccccc2)=C(Nc2ccccc2C)c2ccccc2S1(=O)=O	Cruzain noTriton inconclusive
N#Cc1nc(Nc2cc(Cl)cc(Cl)c2)nc(NC2CCCC2)n1	none (no result: Cruzain Triton, Cruzain noTriton) | Papain inh 1.4µM
Cc1ccc(S(=O)(=O)N[C@@H](Cc2ccccc2)C(=O)CCl)cc1	Cruzain Triton 7.1µM, Cruzain noTriton 3.2µM | Papain inh 16µM!
